Reference: PMC7826789 (International Journal of Molecular Sciences, 2021)

Key:
Settings in all cases: Compound Concentration (nM):1000
CSNK2A2 = tested on: CSNK2A2
CTK = tested on: T1, CTK
T1 construct: gene MATK

DAPK1 = tested on: DAPK1
DAPK2 = tested on: DAPK2
DAPK3 = tested on: DAPK3
DCAMKL1 = tested on: T2, DCAMKL1
T2 construct: gene DCLK1

DCAMKL2 = tested on: T3, DCAMKL2
T3 construct: gene DCLK2

DCAMKL3 = tested on: T4, DCAMKL3
T4 construct: gene DCLK3

DDR1 = tested on: DDR1
DDR2 = tested on: DDR2
DLK = tested on: T5, DLK
T5 construct: gene MAP3K12

DMPK2 = tested on: T6, DMPK2
T6 construct: gene CDC42BPG

DMPK = tested on: DMPK
DRAK1 = tested on: T7, DRAK1
T7 construct: gene STK17A

DRAK2 = tested on: T8, DRAK2
T8 construct: gene STK17B

DYRK1A = tested on: DYRK1A
DYRK1B = tested on: DYRK1B
DYRK2 = tested on: DYRK2
EGFR(E746-A750del) = tested on: EGFR(E746-A750del)
EGFR(G719C) = tested on: EGFR(G719C)
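Also: KINOMEscan scanMAX binding as percent activity remaining versus control; lower means stronger binding.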

| Compound | Percent Control (CSNK2A2) | Percent Control (CTK) | Percent Control (DAPK1) | Percent Control (DAPK2) | Percent Control (DAPK3) | Percent Control (DCAMKL1) | Percent Control (DCAMKL2) | Percent Control (DCAMKL3) | Percent Control (DDR1) | Percent Control (DDR2) | Percent Control (DLK) | Percent Control (DMPK2) | Percent Control (DMPK) | Percent Control (DRAK1) | Percent Control (DRAK2) | Percent Control (DYRK1A) | Percent Control (DYRK1B) | Percent Control (DYRK2) | Percent Control (EGFR(E746-A750del)) | Percent Control (EGFR(G719C)) |
| --- | --- | --- | --- | --- | --- | --- | --- | --- | --- | --- | --- | --- | --- | --- | --- | --- | --- | --- | --- | --- |
| CN(C)CCNC(=O)Nc1ccc(N(C)c2ccnc(Nc3ccc(CS(C)(=O)=O)cc3)n2)cc1.Cl [GW830900A] | 62% | 86% | 94% | 100% | 100% | 89% | 100% | 100% | 73% | 17% | 67% | 91% | 100% | 100% | 100% | 100% | 100% | 85% | 92% | 96% |
| CCS(=O)(=O)c1ccc(OC)c(Nc2ncc(-c3cccc(OC)c3)o2)c1 [GW580509X] | 4.4% | 100% | 100% | 90% | 100% | 81% | 100% | 100% | 59% | 100% | 88% | 100% | 100% | 100% | 100% | 39% | 41% | 23% | 81% | 100% |
| C/C(Nc1ccc(S(N)(=O)=O)cc1)=C1/C(=O)Nc2ccccc21 [GW335962X] | 21% | 84% | 94% | 93% | 96% | 80% | 80% | 100% | 95% | 100% | 73% | 97% | 99% | 100% | 97% | 77% | 93% | 46% | 100% | 91% |
| COc1cc(N2CCN(C(C)C)CC2)ccc1Nc1nc(Nc2ccc(F)cc2C(=O)NC[C@@H](O)CO)c2cc[nH]c2n1 [GSK1392956A] | 88% | 95% | 13% | 6.8% | 4.3% | 78% | 100% | 100% | 98% | 100% | 77% | 75% | 100% | 87% | 93% | 53% | 75% | 24% | 74% | 94% |
| CC1=C(C(=O)Nc2ccc3[nH]ncc3c2)C(c2ccc(Cl)c(Cl)c2)CC(=O)N1 (stereo not shown) [GSK299115A] | 79% | 62% | 81% | 83% | 81% | 83% | 55% | 45% | 88% | 81% | 77% | 82% | 100% | 100% | 84% | 70% | 59% | 68% | 98% | 66% |
| CN(C)c1cc2c(Nc3ccc4c(cnn4Cc4ccccc4)c3)ncnc2cn1 [GW282974X] | 65% | 100% | 100% | 91% | 100% | 85% | 100% | 100% | 66% | 100% | 82% | 48% | 95% | 69% | 100% | 93% | 100% | 73% |  |  |
| Cl.O=C(O[C@H]1CN[C@H](C#Cc2cc3ncnc(Nc4ccc5c(cnn5Cc5ccccc5)c4)c3s2)C1)N1CCOCC1 [GSK200398A] | 70% | 89% | 95% | 100% | 100% | 82% | 100% | 100% | 92% | 100% | 71% | 100% | 100% | 89% | 99% | 76% | 100% | 84% | 38% | 0.1% |
| COc1cccc(-c2c[nH]c3c(N/N=C/c4ccncc4)ncnc23)c1 [GW814408X] | 1.5% | 100% | 100% | 100% | 100% | 100% | 100% | 56% | 86% | 60% | 87% | 82% | 100% | 17% | 32% | 7.6% | 24% | 8.3% | 12% | 27% |
| CCc1ccc(Oc2nccc(-c3c(-c4ccc(F)cc4)ncn3C3CCNCC3)n2)cc1 [SB-242719] | 69% | 89% | 92% | 74% | 69% | 77% | 81% | 100% | 73% | 94% | 100% | 2.1% | 100% | 77% | 55% | 95% | 98% | 76% | 46% | 69% |
| Cc1cc(O)cc(C)c1/C=C/c1cncc(C(N)=O)c1 [GW435821X] | 78% | 98% | 100% | 100% | 100% | 87% | 100% | 100% | 40% | 74% | 90% | 100% | 100% | 100% | 100% | 93% | 100% | 75% | 69% | 89% |
| COc1cc(C)c(N(C)C(=O)CN(C)C)cc1Nc1nc(Nc2cccc(F)c2C(N)=O)c2cc[nH]c2n1 [GSK2219385] | 81% | 100% | 85% | 73% | 71% | 78% | 100% | 100% | 78% | 100% | 80% | 99% | 84% | 88% | 83% | 60% | 100% | 100% | 100% | 98% |
| CCS(=O)(=O)c1ccc(OC)c(Nc2ncc(-c3cccc(F)c3)o2)c1 [GW621970X] | 1.4% | 100% | 100% | 100% | 100% | 100% | 98% | 100% | 55% | 100% | 71% | 100% | 100% | 100% | 100% | 61% | 67% | 41% | 73% | 100% |
| COc1ccc2c(-c3ccnc(Nc4cccc(OC(F)(F)F)c4)n3)cnn2n1 [GW810372X] | 59% | 100% | 100% | 98% | 100% | 100% | 100% | 100% | 100% | 100% | 92% | 100% | 100% | 81% | 100% | 35% | 13% | 45% | 99% | 97% |
| NS(=O)(=O)c1ccc(N/N=C2\C(=O)Nc3ccc(C(=O)NCc4ccncc4)cc32)cc1 [GW300657X] | 28% | 97% | 63% | 65% | 51% | 67% | 83% | 72% | 100% | 89% | 76% | 91% | 100% | 0.3% | 4.7% | 63% | 97% | 37% | 91% | 100% |
| NS(=O)(=O)c1ccc(N/N=C2\C(=O)Nc3ccc(Cl)cc32)cc1 [GW280670X] | 54% | 100% | 100% | 100% | 100% | 94% | 100% | 100% | 100% | 100% | 96% | 100% | 100% | 100% | 100% | 100% | 100% | 93% | 100% | 100% |
| COc1ccc2cc(-c3c(-c4ccncc4)nc(-c4ccc(S(C)(=O)=O)cc4C)n3C)ccc2c1 [SB-633825] | 79% | 62% | 96% | 88% | 82% | 71% | 85% | 89% | 2% | 58% | 84% | 41% | 100% | 93% | 79% | 77% | 100% | 70% | 57% | 66% |
| NS(=O)(=O)c1ccc(N/N=C2\C(=O)Nc3ccc(C(=O)NCCc4c[nH]cn4)cc32)cc1 [GW300660X] | 1.4% | 100% | 44% | 100% | 15% | 65% | 100% | 100% | 100% | 100% | 100% | 100% | 100% | 3.8% | 12% | 50% | 100% | 11% | 100% | 100% |
| CC(C)COC(=O)c1ccc2c(c1)/C(=C/Nc1ccc(S(N)(=O)=O)cc1)C(=O)N2 [GW416981X] | 1.5% | 100% | 24% | 9.4% | 9.8% | 38% | 100% | 4.6% | 100% | 100% | 14% | 100% | 100% | 0.3% | 5.5% | 26% | 45% | 18% | 82% | 4.6% |
